# Screens (PubChem)
# BRCT inh red = qHTS Assay for Inhibitors of BRCT-Phosphoprotein Interaction (Red Fluorophore) | Breast cancer type 1 susceptibility protein (Homo sapiens), P38398 | BRCT-phosphopeptide binding, red fluorescence polarization | Potency, µM (titrated, usually from 76.9 µM), for the others: at the top dose activity change, negative = inhibition, actives largely listed as inhibitors | 75,000 compounds, 0.03% hits; further: on the % scale 0 is the no-effect control and ±100 the full control effect
#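 Fluorescence polarization: 100 nM His-tagged BRCA1 BRCT with 100 nM TAMRA-labelled phospho-BACH1 decapeptide, phosphate buffer pH 7.3 with 150 mM NaCl, DTT, 0.01% Tween 20; 12 min RT. Binding inhibition seen as FP decrease.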
# BRCT PPI green = qHTS Assay for Inhibitors of BRCT-Phosphoprotein Interaction (Green Fluorophore); Breast cancer type 1 susceptibility protein (Homo sapiens), P38398; BRCA1 BRCT-phosphopeptide binding, green fluorescence polarization; Potency, µM (top dose mostly 76.9 µM), for inactives: at the top dose activity change, negative = inhibition, hits mostly inhibitors; 75,000 compounds, 0.05% hits;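 further: potency means the concentration at half of the fitted maximal effect; plate controls were peptide without protein for full effect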
#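 Fluorescence polarization: His-tagged BRCT (~35 kDa BRCA1 C-terminus, 250 nM) bound to 100 nM fluorescein-labeled phosphorylated 10-aa BACH1 peptide, pH 7.3 phosphate buffer with DTT and Tween 20. Compounds incubated 12 min at room temperature; inhibition read as lowered polarization.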
# Hsp90 Hop PPI = qHTS Assay for Disrupters of an Hsp90 Co-Chaperone Interaction; AID 595, 2007; Potency, µM (doses to about 57 µM), for inactives: at the highest dose activity change, negative = inhibition; AlphaScreen TPR2A-His6 binding biotin-Hsp90 C-terminal peptide; 71,000 compounds, 0.44% hits; Hsp90 C-terminal peptide / TPR2A (Hop) interaction, human; active means well fitted curve in either direction with a large enough effect; inconclusive means small, poorly fitted or top-dose-only effect, or another doubt; further: potency means the concentration at half of the fitted maximal effect; on the % scale 0 is the no-effect control and ±100 the full control effect
# TSHR ag = qHTS Assay for Agonists of the Thyroid Stimulating Hormone Receptor; HEK293-CNG-TSHR cells (CNG channel as cAMP sensor), membrane potential dye, cAMP; Thyrotropin receptor (Homo sapiens), P16473; 73,000 compounds, 0.48% hits; Potency, µM (top dose mostly 57.1 µM), inactives show top-dose activation, most hits filed as activators; active means well fitted activation curve with a large enough effect in the main read-out, with a control signal flat, not every such curve was filed as active; inconclusive means small, poorly fitted or top-dose-only effect, or a change in a side signal; inactive means no such curve, though single readings can be large or run the other way; % of control where 0% means no effect;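 further: the control signal comes from parental cells without the receptor; potency means the concentration at half of the fitted maximal effect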
# Target sequence (P16473 whole entry, looked up): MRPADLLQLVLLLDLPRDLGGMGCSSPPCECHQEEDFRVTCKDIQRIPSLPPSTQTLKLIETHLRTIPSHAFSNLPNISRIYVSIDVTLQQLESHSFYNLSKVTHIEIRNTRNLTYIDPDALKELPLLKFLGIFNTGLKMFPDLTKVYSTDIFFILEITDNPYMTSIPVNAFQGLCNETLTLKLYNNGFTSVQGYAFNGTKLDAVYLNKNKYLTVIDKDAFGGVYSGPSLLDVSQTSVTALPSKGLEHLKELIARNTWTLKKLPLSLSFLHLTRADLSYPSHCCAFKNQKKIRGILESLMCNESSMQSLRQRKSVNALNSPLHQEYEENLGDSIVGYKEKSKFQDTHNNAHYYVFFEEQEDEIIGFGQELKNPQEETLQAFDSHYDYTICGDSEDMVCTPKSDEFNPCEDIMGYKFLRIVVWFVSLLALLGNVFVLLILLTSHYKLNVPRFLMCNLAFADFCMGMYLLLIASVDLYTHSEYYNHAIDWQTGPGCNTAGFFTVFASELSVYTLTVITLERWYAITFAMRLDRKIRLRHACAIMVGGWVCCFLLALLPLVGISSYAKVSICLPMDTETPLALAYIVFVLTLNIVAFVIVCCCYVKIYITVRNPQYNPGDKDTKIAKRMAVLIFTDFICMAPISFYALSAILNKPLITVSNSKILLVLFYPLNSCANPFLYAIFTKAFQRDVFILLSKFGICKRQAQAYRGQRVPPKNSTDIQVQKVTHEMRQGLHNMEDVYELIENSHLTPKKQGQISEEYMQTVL
#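 HEK 293 cells stably expressing TSHR and a cAMP-gated CNG channel; parental CNG-only cells as counterscreen. Cells preloaded 60 min with membrane potential dye plus 100 uM RO 20-1724, then compound 30 min; fluorescence read at 590 nm.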
# HEK293 cAMP ctrl = qHTS Assay for Agonists of the Thyroid Stimulating Hormone Receptor: Activators of Intracellular cAMP Concentrations in Parental HEK 293; parental HEK293 CNG cAMP sensor, membrane potential fluorescence; Potency, µM (top dose mostly 57.1 µM), for inactives: top-dose activation, most hits filed as activators; 73,000 compounds, 2.5% hits; AID 938, 2007; further: potency means the concentration at half of the fitted maximal effect; % of control where 0% means no effect; nearly all actives have a fitted effect of over 55% in size
#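 Parental HEK 293 cells stably expressing a cAMP-gated CNG channel were loaded with membrane potential dye containing 100 uM RO 20-1724 for 60 min. Compound added for 30 min; depolarization read as fluorescence intensity at 590 nm.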
# TsaE inh = qHTS Assay for Inhibitors of YjeE; tRNA threonylcarbamoyladenosine biosynthesis protein TsaE (Escherichia coli (strain …; purified YjeE enzyme, qHTS inhibition assay; Potency, µM; 71,000 compounds, 0.05% hits
#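 Fluorescence polarization of a BODIPY Texas Red–ADP probe (2 uM) bound to purified YjeE (10 uM) was read after 15 min room-temperature incubation with compounds. Loss of polarization marks inhibitors; ADP serves as titrated control.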
# Numbers without * were called inactive; i = inactive; ? = inconclusive; nt = no result shown; [ ] = dose if it differs, or a comment. The list is not random: actives were taken first. Their share in the collection is about 3.3%. Unless noted, the call rests on the fitted dose curve; in most records, active means well fitted curve in the direction sought with a large enough effect; inconclusive means small, poorly fitted or top-dose-only effect, or another doubt; inactive means no such curve, though single readings can be large; an effect the other way counts as inactive or inconclusive.
SMILES,BRCT inh red,BRCT PPI green,Hsp90 Hop PPI,TSHR ag,HEK293 cAMP ctrl,TsaE inh
O=C1[C@@H]2[C@@H]3C=C[C@H]([C@@H]2C(=O)N1CN1CCSCC1)[C@@H]1[C@@H]2C(=O)N(CN4CCSCC4)C(=O)[C@@H]2[C@H]31,-1.1%[15.4 µM],-1.4%[15.4 µM],0.0%[11 µM],-2.5%[11.4 µM],2.8%[11.4 µM],i
CC1(C)[C@@H]2CC[C@@](C)(C2)[C@H]1OC(=O)c1ccccc1C(=O)O,0.9%[15.4 µM],0.0%[15.4 µM],-1.3%[11 µM],5.9%[11.4 µM],0.3%[11.4 µM],i
COc1ccc(-c2cc(C(F)(F)F)nc(N3CCCCC3)n2)cc1OC,-1.3%,-4.5%,25.1µM*,15.0%[11.4 µM],18.8%,i
COC(=O)C1=C(C)NC(C)=C([N+](=O)[O-])[C@@H]1c1ccccc1C(F)(F)F,0.1%,0.7%,-12.4%,-21.3%,-21.1%,i
COc1ccccc1-c1nnc2n1N=C(C)CS2,0.8%,-3.5%,-1.6%,-7.2%,-0.2%,i
COc1ccc(C2=Nn3c(nnc3-c3ccccc3OC)SC2)cc1OC,9.1%,3.2%,-4.3%,10µM*,25.3%,i
CC1=CC(=O)CC(C)(C)[C@]1(O)/C=C\C(C)=C\C(=O)O,-0.4%[15.4 µM],0.8%[15.4 µM],-1.7%[11 µM],-4.5%[11.4 µM],3.3%[11.4 µM],i
N#CCCn1c(=O)c(-c2ccccc2)nc2cnc(N3CCOCC3)nc21,1.0%,-3.1%,-6.7%,5.5%,12.3%,i
CCOC(=O)c1ccc(N2C(=O)CC(SCC(N)C(=O)OCC)C2=O)cc1 (configuration not stated),0.5%,0.2%,-4.4%,?,3.16µM*,i
CC[C@@H]1OC(=O)[C@@H](C)[C@H](O[C@@H]2C[C@@](C)(OC)[C@@H](O)[C@H](C)O2)[C@H](C)[C@H](O[C@@H]2O[C@@H](C)C[C@@H](N(C)C)[C@H]2O)[C@@](C)(O)C[C@H](C)C(=O)[C@@H](C)[C@H](O)[C@@]1(C)O,nt,nt,0.1%,2.4%,-2.3%,i
CN(C)c1nc(N)c(C(=O)N=C(N)N)nc1Cl,1.2%,-1.0%,-2.7%,?,25.1µM*,i
C/C(CCN1CCCc2nc(C)c(C)cc21)=N\O[C@@H](C)c1cn([C@H](CO)Cc2ccccc2)nn1,0.0%[15.4 µM],-0.2%[15.4 µM],nt,7.8%[11.4 µM],1.1%[11.4 µM],nt
C[C@@H](C(=O)O)c1ccc(C[C@@H]2CCCC2=O)cc1,-1.1%,-1.2%,-4.8%,9.0%,27.4%,i
CCOc1ccc(N(CC(=O)NCc2ccc(F)cc2)S(=O)(=O)c2c(C)noc2C)cc1,0.0%,-1.1%,-1.8%,13.0%,7.6%,i
COc1ccc(CCNc2oc(COc3ccccc3F)nc2C#N)cc1,-0.3%,6.2%,-27.2%,?,20µM*,i
CN1CCN(c2ncc3nc(-c4ccccc4)c(=O)n(C)c3n2)CC1,-2.2%,-4.0%,-2.0%,-2.3%,21.6%,i
NCCC[C@@H](CC(=O)N[C@@H]1CCCC[C@H]1C(=O)N[C@H](CC(=O)N[C@@H](CCC(=O)O)CC(=O)O)Cc1ccccc1)NC(=O)C[C@H](Cc1ccccc1)NC(=O)[C@@H]1CCCC[C@H]1N,nt,nt,-20.9%,?,0.0316µM*,i
O=C(Nc1ccc(Cl)cc1)N1CCN(c2ccc3nnc(-c4ccc(F)cc4)n3n2)CC1,-0.3%,2.0%,nt,?,25.1µM*,nt
Cc1nnc(SCC(=O)c2cc(C)n(-c3ccc4c(c3)OCO4)c2C)s1,-0.9%,3.0%,-11.1%,?,15.8µM*,i
COc1ccccc1-c1oc2ccccc2c(=O)c1OC,-0.7%,-1.1%,2.7%,?,31.6µM*,i
O=c1cc(-c2ccc(O)c(O)c2)oc2ccccc12,1.9%,-2.4%[3.08 µM],nt,nt,nt,nt
C=CCOc1ccccc1/C=N/O,-1.0%,0.4%,-7.3%,?,25.1µM*,i
COc1ccc(-c2cc(C(F)(F)F)nc(N3CCCCCC3)n2)cc1,0.7%,-1.1%,25.1µM*,-1.1%,17.3%,i
COC(=O)[C@@]1(Cc2ccc(F)cc2)[C@H]2c3cc(C(=O)N4CCCC4)n(Cc4ccc(C)c(F)c4F)c3C[C@H]2CN1C(=O)c1ccccc1,0.3%,-2.4%,-18.5%,?,?,i
CCOC(=O)c1c(NC(=O)Cc2cccs2)sc(C)c1C,-0.9%,-4.3%,17.8%,?,25.1µM*,i
SMILES,BRCT inh red,BRCT PPI green,Hsp90 Hop PPI,TSHR ag,HEK293 cAMP ctrl,TsaE inh
C=CCn1c(C)cc(C(=O)CSc2nc3ccccc3o2)c1C,0.5%,0.2%,4.0%,?,25.1µM*,i
COc1ccc(S(=O)(=O)NCCC(=O)NC2CCCCCCC2)cc1,0.1%,-2.8%,-0.4%,-1.1%,-0.1%,i
O=C(CCn1nc(-c2ccccc2)c2ccccc2c1=O)N1CCN(c2ccccc2)CC1,-0.6%,1.0%,-9.0%,?,25.1µM*,i
CC1(C(=O)NCc2cc(F)cc(C(F)(F)F)c2)C=CC2(CCCCC2)N1C(=O)c1ccccc1 (configuration not stated),-1.2%,-0.1%,-0.3%,15.2%,17.1%,i
N#CC(=C(/N)Sc1ccccc1N)/C(C#N)=C(/N)Sc1ccccc1N,-0.1%,0.7%,-22.1%,-20.9%,-18.9%,i
Nc1nonc1-c1nc2ccccc2n1Cc1ccc(Cl)cc1,-0.5%,-1.1%,3.7%,?,15.8µM*,i
COc1ccc(/C=N/n2c(SC)nnc2-c2ccccc2)c(OC)c1OC,-2.9%,12.7%,0.1%,?,?,i
Nc1c(S(=O)(=O)O)cc(Nc2ccc(Nc3nc(Cl)nc(Nc4ccc(S(=O)(=O)O)cc4)n3)c(S(=O)(=O)O)c2)c2c1C(=O)c1ccccc1C2=O,4.4%,?,?,-13.6%,-16.7%,50.1µM*
CN(C)c1ncnc2ccc(-c3ccc4c(c3)OCO4)cc12,-0.1%,-4.0%,-21.1%,?,25.1µM*,i
CCOC(=O)Cc1c(C)c2ccc(N(CC)CC)cc2oc1=O,-0.6%,-1.8%,25.1µM*,10.5%,27.9%,i
C=C[C@@]1(C)CC(=O)[C@@]2(O)[C@@]3(C)[C@H](O)CCC(C)(C)[C@@H]3[C@H](O)[C@H](OC(C)=O)[C@]2(C)O1,-1.3%,1.1%,3.6%,?,0.501µM*,i
CSc1nnc2c3ccccc3n(Cc3ccccc3)c2n1,0.7%,-3.3%,-2.2%,?,20µM*,i
C[C@@H](c1ccccc1)N1C(=O)[C@H]2[C@@H]3[C@H](O)[C@H](O)CC(=O)[C@H]3CC[C@H]2C1=O,-0.1%[15.4 µM],0.8%[15.4 µM],nt,-3.2%[11.4 µM],-0.6%[11.4 µM],nt
COc1ccc(Oc2ncc3nc(C)c(=O)n(Cc4cccs4)c3n2)cc1,0.6%,5.6%,-6.2%,?,?,i
CCOC(=O)N1CCN(S(=O)(=O)c2ccc(C)cc2)C1c1ccccc1 (configuration not stated),-1.1%,0.5%,0.2%,?,12.6µM*,i
C=C1C(CCl)(CCl)C2(Cl)C(Cl)C(Cl)C1(Cl)C2(Cl)Cl (configuration not stated),-3.8%,0.3%,13.0%,39.8µM*,17.6%,i
Cc1ccccc1CNc1ncnc2c1ncn2[C@@H]1O[C@@H](CO)[C@H](O)[C@@H]1O,1.0%,-2.3%,-0.5%,?,7.94µM*,i
O=C(CCC1N=C2c3ccccc3N=C(SCc3ccc(F)cc3)N2C1=O)NCc1ccco1 (configuration not stated),2.1%,-4.6%,-12.2%,?,?,i
CCN(CC)S(=O)(=O)c1ccc(N2CCCC2)c(C(=O)OCC(=O)/C(C#N)=C(\C)N)c1,-0.4%,0.2%,-6.3%,25.1µM*,14.8%,i
